Screening data deposited in PubChem by several laboratories.
The list is not random: actives were taken first. Their share in the collection is about 3.2%.
rCAG binder: r(CAG) repeat RNA binding. TO-PRO-1 dye displacement fluorescence. inhibition, % at 3 µM. 1.3% of 370,000 active;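 active means inhibition above the plate cutoff, the mean of all test compounds on that plate plus 3 SD, cut at about 35% in these data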;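 further: higher means more dye released from RNA so lower well fluorescence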
DAGLB inhibitor: diacylglycerol lipase beta (human) inhibition; HEK293T DAGLB membrane lysate, EnzChek fluorogenic substrate; inhibition, % at 5.17 µM; 0.059% of 340,000 active; AID 504411; in the data active means inhibition above about 34%
Target sequence (Q8NCG7 whole entry, looked up): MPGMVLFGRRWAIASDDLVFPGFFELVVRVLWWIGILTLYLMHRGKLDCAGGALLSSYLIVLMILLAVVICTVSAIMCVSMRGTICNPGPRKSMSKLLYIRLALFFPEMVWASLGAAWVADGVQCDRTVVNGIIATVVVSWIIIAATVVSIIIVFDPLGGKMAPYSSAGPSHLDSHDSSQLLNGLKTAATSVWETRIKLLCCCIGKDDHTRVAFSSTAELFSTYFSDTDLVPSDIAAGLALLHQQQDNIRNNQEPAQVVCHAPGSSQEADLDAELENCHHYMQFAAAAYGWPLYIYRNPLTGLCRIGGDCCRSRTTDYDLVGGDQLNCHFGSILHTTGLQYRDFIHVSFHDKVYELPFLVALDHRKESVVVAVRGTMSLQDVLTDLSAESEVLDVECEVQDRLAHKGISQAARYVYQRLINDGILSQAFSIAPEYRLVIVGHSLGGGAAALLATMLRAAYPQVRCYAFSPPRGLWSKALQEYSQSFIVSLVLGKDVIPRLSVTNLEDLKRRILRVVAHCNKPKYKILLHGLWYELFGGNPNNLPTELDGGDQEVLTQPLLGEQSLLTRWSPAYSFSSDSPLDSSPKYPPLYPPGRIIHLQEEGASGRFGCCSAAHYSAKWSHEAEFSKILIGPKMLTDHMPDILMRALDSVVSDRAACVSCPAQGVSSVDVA
NadD block: blocks S. aureus nicotinate mononucleotide adenylyltransferase; AID 602399; inhibition, % at 20 µM; purified NadD enzyme, colorimetric absorbance read-out; 0.78% of 360,000 active; in the data active means inhibition above about 26%
Pemphigus Ab inh: blocks pemphigus antibody binding to human desmoglein-3; P32926; DSG3-coupled beads, scFv-anti-DSG3-GFP binding, flow cytometry; active compounds read low; binding (percent of control), % at 10 µM; 0.48% of 310,000 active;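 active means binding more than 3 SD below its plate's average and above zero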;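 further: hits lower antibody fragment binding to DSG3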
MsrA inh: inhibitors of bovine MsrA | inhibition, % at 15.5 µM | purified bovine MsrA, absorbance read-out | AID 651718 | 0.75% of 360,000 active; in the data active means inhibition above about 4.5%
MsrA act: activators of bovine methionine sulfoxide reductase A | AID 602163 | activation, % at 10.6 µM | purified bovine MsrA, absorbance read-out | 0.3% of 360,000 active; in the data active means activation above about 7.5%
rCAG binder conf: r(CAG) RNA repeat binding, confirmation | shares compounds with rCAG binder | TO-PRO-1 dye displacement fluorescence | inhibition, % at 3 µM | 70% of 4,300 active | AID 652065;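 active means inhibition above a per-plate cutoff, the mean inhibition of sample wells plus 3 SD, cut at about 35% in these data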;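 further: loss of TO-PRO-1 fluorescence as compound displaces dye from 1x1 AA loop RNA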
DNA CAG counter: DNA CAG dye complex inhibition counter-screen; inhibition, % at 3 µM; AID 652068; shares compounds with rCAG binder; 94% of 4,300 active; d(CAG) DNA oligo TO-PRO-1 dye displacement, fluorescence;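 active means inhibition above its plate's cutoff, the mean test-well inhibition plus 3 SD, cut at about 4.8% in these data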;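 further: hits displace the dye from DNA and so lower well fluorescence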
DNA CAG DR: disrupts DNA CAG TO-PRO-1 complex in dose response. IC50, µM. 20% of 250 active. AID 686960. DNA CAG/GTC duplex TO-PRO-1 dye displacement fluorescence. shares compounds with rCAG binder; in the data active means IC50 below about 10 µM
Each line names hits and unclear results; the compound was inactive in the other large screens (follow-up assays come after a bar, where shown).

FC(F)(F)c1cc(Cl)c2nc(-c3ccc(Cl)cc3)c(Cc3ccsc3)n2c1	rCAG binder 51 (no result: DAGLB inhibitor, Pemphigus Ab inh) | rCAG binder conf inactive | DNA CAG counter 6.1
CCN(C(=O)CSc1cccc[n+]1[O-])C1CCCCC1	none (no result: Pemphigus Ab inh)
COc1ccc(-c2cc(C#N)nc(N3CCN(C)CC3)n2)cc1	none
C[C@@H]1CNC(=O)c2c(C(=O)N[C@@H](Cc3c[nH]c4ccccc34)C(=O)OC(C)(C)C)ncn21	none
COc1cccc(/C=C2\SC(=S)NC2=O)c1OS(=O)(=O)c1ccc(NC(C)=O)cc1	rCAG binder 69 | rCAG binder conf inactive | DNA CAG counter 9.3
COc1ccc(S(=O)(=O)Nc2c(C(=O)O)[nH]c3ccc(OC)cc23)c(OC)c1	rCAG binder 36 | rCAG binder conf inactive | DNA CAG counter 10
O=C(Nc1ccccc1Cc1ccccc1)c1ccccc1NS(=O)(=O)c1ccc(Cl)s1	rCAG binder 91.2 | rCAG binder conf 90.5 | DNA CAG counter 66.3
CCOC(=O)/C(C#N)=C1/C=Nc2ccccc2N1	none
COc1ccc(OC)c(/C=C2\SC(=S)N(NS(=O)(=O)c3ccccc3)C2=O)c1	rCAG binder 87 | rCAG binder conf 67 | DNA CAG counter 30
O=C(NCC(c1cccs1)N1CCOCC1)c1ccccc1NS(=O)(=O)c1ccc(Cl)cc1 (stereo unspecified)	rCAG binder 50.4 | rCAG binder conf 61.1 | DNA CAG counter 22.6
CC(=O)Nc1ccc(S(=O)(=O)/N=C2/NC(=O)/C(=C\c3ccco3)S2)cc1	rCAG binder 57 | rCAG binder conf inactive | DNA CAG counter 11
COc1cccc(C(c2c(C)[nH]n(-c3ccccc3)c2=O)c2c(C)[nH]n(-c3ccccc3)c2=O)c1OC	rCAG binder 54 | rCAG binder conf 42 | DNA CAG counter 14
CS(=O)(=O)c1ccccc1C(=O)Nc1ccccc1Cc1ccccc1	none (no result: Pemphigus Ab inh)
COc1ccc(S(=O)(=O)Nc2c(C(=O)O)[nH]c3ccccc23)c(OC)c1	rCAG binder 36 (no result: Pemphigus Ab inh) | rCAG binder conf inactive | DNA CAG counter inactive
Cc1cc(NS(=O)(=O)c2ccc(NC(=O)Cc3ccc(Cl)c(Cl)c3)cc2)on1	rCAG binder 57 (no result: DAGLB inhibitor, NadD block, Pemphigus Ab inh, MsrA inh, MsrA act) | rCAG binder conf 63 | DNA CAG counter 24
CCCCn1nnnc1C(C1CC1)N1CCN(C/C=C/c2ccccc2)CC1 (stereo unspecified)	none (no result: DAGLB inhibitor, Pemphigus Ab inh)
CCNC(=S)NNC(=O)c1cc(-c2cccc(C)c2)nc2ccccc12	rCAG binder 43.2 | rCAG binder conf 39.9 | DNA CAG counter 11.8
CC(C)=CCCC1(C)C=Cc2c(c(C)cc3c2[nH]c2cc(O)ccc23)O1 (stereo unspecified)	rCAG binder 51.0 | rCAG binder conf inactive | DNA CAG counter 15.2
CC(C)(C)c1ccc(CC(=O)N2CCC2(C)C(=O)NS(=O)(=O)c2ccc(Cl)cc2)cc1 (stereo unspecified)	rCAG binder 37 (no result: DAGLB inhibitor, Pemphigus Ab inh) | rCAG binder conf 52 | DNA CAG counter 17
COc1cc(/C=N/NC(=O)C(Cc2c[nH]c3ccccc23)NC(=O)OCC(C)C)cc([N+](=O)[O-])c1O (stereo unspecified)	rCAG binder 56.6 | rCAG binder conf 68.8 | DNA CAG counter 24.7
COc1ccc2[nH]cc(C(C)c3ccccc3O)c2c1 (stereo unspecified)	none (no result: DAGLB inhibitor, NadD block, Pemphigus Ab inh, MsrA inh, MsrA act)
COc1cccc(-n2c(C)cc(/C=C3/C(=N)N4C(=NC3=O)SN=C4S(C)(=O)=O)c2C)c1	rCAG binder 65.4 | rCAG binder conf 78.9 | DNA CAG counter 49.5
CC(C)(C)N1Cc2nnn(Cc3ccccc3)c2-c2cc(N3CCCC3)ccc2S1(=O)=O	none (no result: DAGLB inhibitor, NadD block, Pemphigus Ab inh, MsrA inh, MsrA act)
COC(=O)C1CN(C2CC2)CCS(=O)(=O)N1Cc1cn(Cc2ccc(Cl)cc2)nn1 (stereo unspecified)	none (no result: DAGLB inhibitor, NadD block, Pemphigus Ab inh, MsrA inh, MsrA act)
CCOC(=O)C1=C(C)N=c2sc(=Cc3ccc(OCC(=O)O)cc3)c(=O)n2C1c1ccc(SC)cc1 (stereo unspecified)	rCAG binder 82 (no result: DAGLB inhibitor, Pemphigus Ab inh) | rCAG binder conf 71 | DNA CAG counter 37
Cc1ccccc1C(=O)N(C)[C@H]1C[C@H]2c3[nH]c4c(-c5ccc6c(c5)OCO6)cccc4c3CCN2C[C@H]1[C@H](C)O	none (no result: DAGLB inhibitor, NadD block, Pemphigus Ab inh, MsrA inh, MsrA act)
CCOC(=O)c1csc(NC(=O)C2CCCN(S(=O)(=O)c3ccc([N+](=O)[O-])cc3)C2)n1 (stereo unspecified)	none (no result: DAGLB inhibitor, NadD block, Pemphigus Ab inh, MsrA inh, MsrA act)
O=C1CC(c2ccccc2)=NN1c1nc(-c2ccccc2)cs1	rCAG binder 65.1 | rCAG binder conf inactive | DNA CAG counter 15.0
Cc1ccc(-n2c(SCC(=O)Nc3ccc4c5c(cccc35)CC4)nc(O)c(C)c2=O)cc1	rCAG binder 51.2 | rCAG binder conf inactive | DNA CAG counter 11.3
Cn1c(=O)c2cc(S(=O)(=O)N3CCN(Cc4ccccc4)CC3)ccc2n(C)c1=O	none (no result: DAGLB inhibitor, NadD block, Pemphigus Ab inh, MsrA inh, MsrA act)
CN1CCN(C2=C(NS(=O)(=O)c3cccs3)C(=O)c3ccccc3C2=O)CC1	none
O=C1CC(c2ccccc2)=NN1c1ccccc1	rCAG binder 52.5 | rCAG binder conf inactive | DNA CAG counter 4.8
N#CCc1nc2ccc(S(=O)(=O)N3CCOCC3)cc2s1	rCAG binder 43.5 | rCAG binder conf inactive | DNA CAG counter 15.0
CCN(CC)c1ccc(C=Nc2ccccc2)c(O)c1	none
O=c1[nH]c(C2CCN(S(=O)(=O)c3ccc4c(c3)OCCO4)CC2)nc2c1nnn2Cc1ccccc1	none
O=C(Nc1ccn(CCCN2CCC(N3CCOCC3)CC2)c(=O)n1)OCc1ccccc1	none
O=S(c1cc(Cl)cc(Cl)c1O)c1cc(Cl)cc(Cl)c1O	rCAG binder 40 (no result: DAGLB inhibitor, Pemphigus Ab inh) | rCAG binder conf 44 | DNA CAG counter 11 | DNA CAG DR 9.4
CCOC(=O)c1ccc(NC(=S)NNC(=O)c2cc(-c3cccnc3)nc3ccccc23)cc1	rCAG binder 78.3 | rCAG binder conf 79.7 | DNA CAG counter 36.9
Cc1ccc(S(=O)(=O)NN=Cc2c(O)ccc3ccccc23)cc1	rCAG binder 41 | rCAG binder conf 46 | DNA CAG counter 15
Cc1nc2sc(C(=O)NC3CC3)c(N)c2c(C)c1Cl	none (no result: DAGLB inhibitor, NadD block, Pemphigus Ab inh, MsrA inh, MsrA act)
O=C(Nc1nc2ncccn2c1-c1ccc(C(F)(F)F)cc1)C1CC1	none (no result: DAGLB inhibitor, NadD block, Pemphigus Ab inh, MsrA inh, MsrA act)
CC1CN(C2CCCCC2)C(=S)N(c2ccccc2)C1=O (stereo unspecified)	none (no result: Pemphigus Ab inh)
